The results in this text go back to ChEMBL document CHEMBL4808148, “HDAC6 screening dataset using tau-based substrate in an enzymatic assay yields selective inhibitors and activators” (2021).

A word on the inhibition: it is the change of the read-out against control, counted positive when it falls.

“And” between values parts separate entries of the source, which are not always exact repeats. Identical values can stand only once. Out of some 5,600 compounds screened, about 390 (7%) showed an effect of 50% or more. The entries come from a sample that favours strong results as a whole.

The target of the assay is T1, Protein deacetylase HDAC6 (Homo sapiens) (UniProt Q9UBN7).
T1 sequence (whole entry): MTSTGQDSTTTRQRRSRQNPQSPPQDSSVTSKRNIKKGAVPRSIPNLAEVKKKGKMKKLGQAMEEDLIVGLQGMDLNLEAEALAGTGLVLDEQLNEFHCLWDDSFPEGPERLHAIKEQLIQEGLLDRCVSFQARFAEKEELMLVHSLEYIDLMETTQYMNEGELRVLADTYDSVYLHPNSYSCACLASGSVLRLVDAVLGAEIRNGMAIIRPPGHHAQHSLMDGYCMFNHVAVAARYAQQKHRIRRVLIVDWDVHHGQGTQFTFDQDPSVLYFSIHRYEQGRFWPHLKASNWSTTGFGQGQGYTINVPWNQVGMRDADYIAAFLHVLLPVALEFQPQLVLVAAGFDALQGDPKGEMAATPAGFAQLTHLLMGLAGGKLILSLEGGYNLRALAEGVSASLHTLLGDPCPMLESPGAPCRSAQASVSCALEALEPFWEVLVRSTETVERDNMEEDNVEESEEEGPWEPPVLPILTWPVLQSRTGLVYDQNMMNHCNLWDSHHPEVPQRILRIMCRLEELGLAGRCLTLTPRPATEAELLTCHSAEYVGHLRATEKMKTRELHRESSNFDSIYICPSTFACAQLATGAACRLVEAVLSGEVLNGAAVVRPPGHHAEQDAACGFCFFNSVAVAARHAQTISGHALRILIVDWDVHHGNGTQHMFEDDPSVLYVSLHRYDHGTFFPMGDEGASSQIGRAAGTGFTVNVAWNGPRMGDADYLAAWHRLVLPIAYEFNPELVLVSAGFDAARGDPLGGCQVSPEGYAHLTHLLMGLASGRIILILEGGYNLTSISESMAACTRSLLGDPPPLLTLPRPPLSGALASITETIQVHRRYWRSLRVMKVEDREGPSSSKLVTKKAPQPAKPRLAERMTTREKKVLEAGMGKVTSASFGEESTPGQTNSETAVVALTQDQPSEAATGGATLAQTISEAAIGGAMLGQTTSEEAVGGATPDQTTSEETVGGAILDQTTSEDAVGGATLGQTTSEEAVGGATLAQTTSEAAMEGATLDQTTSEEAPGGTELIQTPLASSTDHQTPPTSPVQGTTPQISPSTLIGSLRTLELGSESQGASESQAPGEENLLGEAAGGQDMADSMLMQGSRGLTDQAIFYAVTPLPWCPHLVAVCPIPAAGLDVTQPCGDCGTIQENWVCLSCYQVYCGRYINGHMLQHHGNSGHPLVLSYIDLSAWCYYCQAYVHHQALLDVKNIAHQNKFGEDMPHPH
The note with it: at 10 µM.
For the molecule `O=C1N[C@H](C(=O)O)CS1`, the inhibition worked out at 9.69%.

As for `CN(C)CCC=C1c2ccccc2CCc2ccccc21`, the inhibition turned out to be 60.4%.

Turning to `CCOC(=O)[C@H](CCc1ccccc1)N[C@@H](C)C(=O)N1Cc2cc(OC)c(OC)cc2C[C@H]1C(=O)O`, the inhibition is -0.68%.

Take `CCCC[C@H](NC(C)=O)C(=O)N[C@H]1CC(=O)NCCCC[C@@H](C(=O)O)NC(=O)[C@H](Cc2c[nH]c3ccccc23)NC(=O)[C@H](CCCNC(=N)N)NC(=O)[C@@H](Cc2ccccc2)NC(=O)[C@H](Cc2c[nH]cn2)NC1=O`: the inhibition is 38.5%.

In the case of `Cc1cccc(NC(=O)N[C@@H]2N=C(c3ccccc3)c3ccccc3N(C)C2=O)c1`, the inhibition turned out to be 10.7%.

With `CCC(CC)n1ccc2c(C(=O)NCc3c(C)cc(C)[nH]c3=O)cc(C#N)cc21`, the inhibition was 15.2%.

Regarding `CCC[C@@H]1CC(=O)N([C@@H](CC)C(N)=O)C1`, the inhibition amounted to 29.1%.

Consider `Cc1nc2ccc(-n3ncc(C(=O)c4cc5ccccc5[nH]4)c3N)cc2[nH]1`, for which the inhibition was found to be 100%.

On to `CCCCCCCCCCCCCCCCCC(=O)OC[C@@H](O)[C@H]1OC[C@H](O)[C@H]1O`, for which the inhibition is 1.06%.

For the molecule `Cn1cncc1[C@@](N)(c1ccc(Cl)cc1)c1ccc2c(c1)c(-c1cccc(Cl)c1)cc(=O)n2C`, the inhibition turned out to be -5.64%.

As to `CCNC1=Nc2ccc(Cl)cc2C(C)(c2ccccc2)O1` (stereo unspecified), the inhibition came out at 3.39%.

With `COc1cccc2c1c(O)c(C(=O)N(C)c1ccc(C(F)(F)F)cc1)c(=O)n2C`, the inhibition was -4.13%.

`C[C@H](/C=C/[C@H](C)C(C)(C)O)[C@H]1CC[C@H]2/C(=C/C=C3C[C@@H](O)C[C@H](O)C3)CCC[C@]12C`: the inhibition is 9.32%.

For the molecule `CCCCN(CCCC)C(=O)CN1C[C@H](c2ccc3c(c2)OCO3)[C@@H](C(=O)O)[C@@H]1c1ccc(OC)cc1`, the inhibition is 34.1%.

Consider `C[C@H](CCC(=O)O)[C@H]1CC[C@H]2[C@@H]3[C@@H](O)C[C@@H]4C[C@H](O)CC[C@]4(C)[C@H]3CC[C@]12C`, for which the inhibition came to 62.8%.

In the case of `O=C1CCC(c2ccccc2)(C2CCN(Cc3ccc(I)cc3)CC2)C(=O)N1` (stereo unspecified), the inhibition was -1.98%.

On to `Nc1nc(OCc2cc(Br)cs2)c2[nH]cnc2n1`, for which the inhibition was found to be 65.4%.

With `CCOC(=O)Nc1nc2ccccc2[nH]1`, the inhibition is 34.2%.

With `CN1CC[C@@]2(C)c3cc(OC(=O)Nc4ccccc4)ccc3N(C)[C@@H]12`, the inhibition turned out to be 54%.

For the molecule `CC1(C)S[C@@H]2[C@H](NC(=O)[C@H](NC(=O)N3CCNC3=O)c3ccccc3)C(=O)N2[C@H]1C(=O)O`, the inhibition came out at 13.9%.

Take `CC(=O)N[C@H]1[C@@H](OC(C)C)O[C@H](COC(C)=O)[C@@H](OC(C)=O)[C@@H]1OC(C)=O`: the inhibition is -0.18%.

Turning to `CN(C)CCOc1ccc(/C(=C(/CCCl)c2ccccc2)c2ccccc2)cc1`, the inhibition amounted to 33.5%.

For the molecule `Cn1ncnc1COc1nn2c(-c3c(F)cccc3F)nnc2cc1C1CCC1`, the inhibition is 3.27%.

As for `COc1cc(NC(=O)c2ccccn2)ccc1Cl`, the inhibition worked out at 101%.

Regarding `C/C(=N\NC(=N)N)c1cc(NC(=O)CCCCCCCCC(=O)Nc2cc(/C(C)=N/NC(=N)N)cc(/C(C)=N/NC(=N)N)c2)cc(/C(C)=N/NC(=N)N)c1`, the inhibition worked out at 77.6%.

As to `N=C(N)Nc1ccc(C(=O)Oc2ccc3cc(C(=N)N)ccc3c2)cc1`, the inhibition is 29.9%.

Regarding `O=C([O-])[C@H]1O[C@H](O)[C@H](O)[C@@H](O)[C@@H]1O.[Na+]`, the inhibition was 1.38%.

Turning to `Cn1cc(C(=O)c2cccc3ccccc23)cc1C(=O)O`, the inhibition was 25%.

For the molecule `CC[N+](C)(CC)CCC[n+]1c(-c2ccccc2)c2cc(N)ccc2c2ccc(N)cc21`, the inhibition was determined as 60.2%.

Turning to `O=C(CC1CC(c2ccc(F)cc2F)=NO1)N1CCOCC1` (racemic), the inhibition stood at 99.4%.

Regarding `O=C(Nc1cnc(Cl)nc1)c1ccc(F)c(F)c1`, the inhibition was 8.67%.

Regarding `NC(=O)c1cc[n+](CC2=C(C(=O)[O-])N3C(=O)[C@@H](NC(=O)Cc4cccs4)[C@H]3SC2)cc1`, the inhibition is -9.58%.

Take `COc1ccc(-n2nc3c4c([nH]cc-3c2=O)CCCCC4)cc1`: the inhibition amounted to 40.9%.

As for `CO[C@H]1/C=C\C=C(/C)C(=O)NC2=CC(=O)C(NCCN(C)C)=C(C[C@@H](C)C[C@H](OC)[C@H](O)[C@@H](C)/C=C(\C)[C@@H]1OC(N)=O)C2=O`, the inhibition is 6.6%.

As for `O=C(Nc1cccc(C(F)(F)F)c1)Nc1ccc(Br)cc1-c1nnn[nH]1`, the inhibition came out at -9.24%.

As to `CCOc1cc(/C=C2/C(=O)N(c3ccccc3)N=C2C)cc(Cl)c1OCC(=O)OC`, the inhibition is 101%.

On to `CC(C)C(=O)OCC(=O)[C@@]12O[C@H](C3CCCCC3)O[C@@H]1C[C@H]1[C@@H]3CCC4=CC(=O)C=C[C@]4(C)[C@H]3[C@@H](O)C[C@@]12C`, for which the inhibition is 7.25%.

With `C[C@]12C=CC(=O)N[C@@H]1CC[C@@H]1[C@@H]2CC[C@]2(C)[C@@H](C(=O)Nc3cc(C(F)(F)F)ccc3C(F)(F)F)CC[C@@H]12`, the inhibition is 34.1%.

Take `NC(=O)c1ncn([C@@H]2O[C@H](CO)[C@@H](O)[C@H]2O)n1`: the inhibition is -7.83%.

For `Cn1cc(-c2ccc(F)c(C(F)(F)F)c2)nc1C1CCN(c2ncnc3[nH]ncc23)CC1`, the inhibition is 24%.

For the molecule `CN1C[C@@H]2CN(c3ccc(-c4ccccc4)nn3)C[C@@H]2C1`, the inhibition was 10.2%.

As for `N=C(NCCC[C@H](N)C(=O)O)N[N+](=O)[O-]`, the inhibition was found to be 104%.

Regarding `C(=C\c1ccccc1)/CN1CCN(CCOC(c2ccccc2)c2ccccc2)CC1`, the inhibition was -6.12%.

`O=C(NCc1cccc(O)c1)Nc1nc(-c2ccncc2)cs1`: the inhibition is 3.24% and 13.9%.

Consider `CCCCCCCCCCCCCCCC(=O)OCCC1CCN(CCCN2c3ccccc3Sc3ccc(S(=O)(=O)N(C)C)cc32)CC1`, for which the inhibition came to 9.91%.

Take `O=C(COc1ccc(Cl)cc1)N[C@H]1CC[C@H](NC(=O)COc2ccc(Cl)cc2)CC1`: the inhibition worked out at -5.96%.

On to `CS(=O)(=O)CS(=O)(=O)OCCCl`, for which the inhibition was 9.47%.

Turning to `Nc1c(CC(=O)O)cccc1C(=O)c1ccccc1`, the inhibition worked out at 0.48%.

Consider `C[C@H](N)Cc1c[nH]cn1`, for which the inhibition was determined as 7.87%.

With `Cc1ccc(C)c(C(O)CNC(C)C)c1` (stereo unspecified), the inhibition amounted to 7.8%.

As to `CN(C)CCN1C(=O)c2cccc3cc(NC(N)=O)cc(c23)C1=O`, the inhibition stood at -8.72%.
